The entries come from a sample that favours hits as a whole.
IDE exosite inh: insulin-degrading enzyme (human) exo-site inhibition; P14735; purified IDE, FL-6b probe fluorescence polarization; stronger effect = lower value; z-score at 20 µM; 6.3% of 17,000 active; AID 1259349;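 active = z-score of -3 or lower, meaning strong loss of probe binding signal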;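 also: His-tagged human IDE residues 42-1019 made in E. coli with 30 nM FL-6b probe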
Target sequence (P14735 42-1019 limits assumed): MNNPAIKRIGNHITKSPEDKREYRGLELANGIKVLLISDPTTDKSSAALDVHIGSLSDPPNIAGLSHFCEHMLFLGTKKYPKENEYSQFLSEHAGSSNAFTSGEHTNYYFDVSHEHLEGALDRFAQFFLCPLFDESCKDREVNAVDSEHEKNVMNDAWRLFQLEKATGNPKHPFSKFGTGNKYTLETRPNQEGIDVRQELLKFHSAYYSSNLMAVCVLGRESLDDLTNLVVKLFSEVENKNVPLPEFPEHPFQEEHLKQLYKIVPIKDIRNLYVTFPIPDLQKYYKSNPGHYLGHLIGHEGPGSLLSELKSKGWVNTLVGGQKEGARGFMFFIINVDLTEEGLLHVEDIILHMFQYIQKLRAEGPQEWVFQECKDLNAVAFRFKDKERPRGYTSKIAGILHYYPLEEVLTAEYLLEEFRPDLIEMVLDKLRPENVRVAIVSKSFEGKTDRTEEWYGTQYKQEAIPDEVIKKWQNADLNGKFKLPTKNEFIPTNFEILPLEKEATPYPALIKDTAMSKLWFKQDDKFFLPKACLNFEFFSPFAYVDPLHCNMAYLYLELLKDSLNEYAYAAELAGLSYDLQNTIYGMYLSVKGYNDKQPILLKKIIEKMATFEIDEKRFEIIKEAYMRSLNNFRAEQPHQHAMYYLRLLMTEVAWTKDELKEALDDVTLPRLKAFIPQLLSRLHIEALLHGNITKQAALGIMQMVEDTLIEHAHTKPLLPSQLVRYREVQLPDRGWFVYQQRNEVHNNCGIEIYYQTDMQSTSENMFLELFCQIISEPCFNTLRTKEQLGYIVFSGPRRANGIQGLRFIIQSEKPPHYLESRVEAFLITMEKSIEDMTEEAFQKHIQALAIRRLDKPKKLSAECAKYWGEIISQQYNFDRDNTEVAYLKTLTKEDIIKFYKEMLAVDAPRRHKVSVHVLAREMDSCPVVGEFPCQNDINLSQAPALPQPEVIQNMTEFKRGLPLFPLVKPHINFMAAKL
Of the large screens only hits and unclear results are named; the others gave an inactive call.

Cc1ccc(-c2ccc([C@H]3[C@H]4CN(C(=O)Cc5ccccn5)CC(=O)N4[C@H]3CO)cc2)cc1	none
CCCC(=O)N1CC2(C1)CN(Cc1cccnc1)[C@@H](CO)c1[nH]c3cc(OC)ccc3c12	none
Cc1ccc(-c2ccc([C@@H]3[C@@H](CO)N4C(=O)CN(C(=O)c5ccncc5)C[C@@H]34)cc2)cc1	none
N#C[C@H]1[C@H](c2ccccc2-c2cccc(F)c2)[C@H](CO)N1C(=O)CN1CCOCC1	none
O=C(NCC[C@H]1CC[C@@H](NS(=O)(=O)c2ccc(F)cc2)[C@H](CO)O1)c1ccc2c(c1)OCO2	none
COc1ccccc1-c1ccccc1[C@H]1[C@H](C#N)N(C(=O)C2CCC2)[C@H]1CO	none
Cc1ccccc1-c1ccc([C@@H]2[C@@H](CO)N3CCCCN(CC4CC4)C[C@H]23)cc1	IDE exosite inh -6.8
COc1ccccc1NC(=O)N1CCCCN2[C@H](C1)[C@@H](c1ccc(C#Cc3ccccc3)cc1)[C@@H]2CO	none
OC[C@H]1[C@@H](c2ccc(/C=C/c3ccccc3)cc2)[C@@H]2CN(Cc3ccncc3)CCCCN12	IDE exosite inh -7.94
COc1ccc(-c2ccc([C@@H]3[C@@H](C#N)N(C(=O)C4CCC4)[C@H]3CO)cc2)cc1	none
COc1cccc(C#Cc2ccc([C@@H]3[C@@H](CO)N4C(=O)CN(C(C)=O)C[C@H]34)cc2)c1	none
C[C@@H]1CN([C@@H](C)CO)C(=O)c2cc(C#Cc3ccccc3)cnc2O[C@H]1CN(C)C(=O)c1ccccc1	none
N#C[C@H]1[C@@H](c2ccc(-c3ccccc3F)cc2)[C@@H](CO)N1C(=O)C1CCC1	none
COc1ccccc1-c1ccc([C@@H]2[C@@H](C#N)N(C(=O)C3CCCCC3)[C@@H]2CO)cc1	IDE exosite inh -13.8
Cc1cccc(-c2ccc([C@@H]3[C@@H](CO)N4CCCCN(C(=O)NC(C)C)C[C@@H]34)cc2)c1	IDE exosite inh -5.51
COc1ccccc1-c1ccccc1[C@@H]1[C@@H](C#N)N(C(=O)C2CC2)[C@@H]1CO	none
CCS(=O)(=O)N1CC(=O)N2[C@@H](CO)[C@H](c3ccc(-c4ccccc4F)cc3)[C@@H]2C1	none
C[C@@H](NC(=O)C[C@@H]1CC[C@@H]2[C@H](COC[C@@H](O)CN2Cc2ccc(C(F)(F)F)cc2)O1)c1ccccc1	none
O=C([C@H]1N[C@H]2c3ccc(-c4ccc(F)cc4)c(=O)n3C[C@H]2[C@@H]1CO)N1CCc2ccccc2C1	none
COc1ccc(NC(=O)N2CCCCN3[C@H](C2)[C@H](c2ccc(-c4ccccc4C)cc2)[C@@H]3CO)cc1	none
CN(C)CC(=O)N1[C@H](CO)[C@@H](c2ccc(C#CC3CCCCC3)cc2)[C@@H]1C#N	none
CCC(=O)N1C[C@H](C)[C@@H](OC)CN(C)C(=O)c2cc(NC(=O)Nc3ccc(Cl)cc3)ccc2OC[C@@H]1C	none
